Data on 30 molecules can be found in the supplement of paper PMC9801561.

± gives the standard deviation of the averaged measurements.

Test [1] relates to Escherichia coli Nissle 1917. Description: area under OmniLog respiration curve over 48 h (OmniLog units x h); higher = more growth / nutrient utilisation; extreme values may be limits of the assay. The note with it: incubation: 48 h, 37 °C.
For test [2], the system named is Escherichia coli Nissle 1917. The test is described as follows: DuctApe activity index of respiration/growth curve (0 no growth to 9 maximum) (index 0-9); higher = more growth / nutrient utilisation, active = 3 or more; extreme values may be limits of the assay. The note with it: incubation: 48 h, 37 °C.
The mark [3] stands for this setting: nutrient role: C-Source, carbohydrate.
[4] abbreviates: nutrient role: C-Source, carboxylic acid.
[5] abbreviates: nutrient role: sole nitrogen source (pyruvate carbon).
[6] abbreviates: nutrient role: sole phosphorus source (pyruvate carbon).
[7] abbreviates: nutrient role: sole sulfur source (pyruvate carbon).
[8] abbreviates: nutrient role: C-Source, amino acid.
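Wherever DuctApe activity index of respiration/growth curve (0 no growth to 9 maximum) is given: biolog PM4 phosphorus and sulfur plates, tetrazolium violet dye reduction read in the OmniLog every 15 min, kinetic curves scored by DuctApe, each plate run in triplicate.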

As for `O=C(O)[C@H](O)[C@@H](O)[C@H](O)[C@H](O)CO[C@H]1O[C@H](CO)[C@H](O)[C@H](O)[C@H]1O` [Melibionic acid], in test [1] (setting [3]), the “area under OmniLog respiration curve” value came out at 6790 ± 140. Besides, the DuctApe activity index in test [2] (setting [3]) is 7 (active).
On to `O=C(O)c1ccc(O)cc1` [4-Hydroxybenzoic acid], for which the “area under OmniLog respiration curve” value in test [1] (setting [4]) worked out at 4.72. In addition, the DuctApe activity index in test [2] (setting [4]) was 0 (inactive).
On to `OCC1OC(O)(CO)C(O)C1O` [D-Fructose], for which the “area under OmniLog respiration curve” value in test [1] (setting [3]) amounted to 8740 ± 720. Also, in test [2] (setting [3]), the DuctApe activity index is 8.67 (active).
For `O=c1[nH]c(=O)c2nc[nH]c2[nH]1` [Xanthine], the “area under OmniLog respiration curve” value in test [1] (setting [5]) is 2650 ± 1100. Further, the DuctApe activity index in test [2] (setting [5]) was 4 (active).
Taken in the same sequence, the figures for `NC=O` [Formamide] were 38.4 ± 58 and 0 (inactive).
Consider `O=C(O)CC(O)C(=O)O` (racemic) [DL-Malic acid], for which the “area under OmniLog respiration curve” value in test [1] (setting [4]) is 8150 ± 730. Moreover, in test [2] (setting [4]), the DuctApe activity index is 8 (active).
As for `Cc1cn([C@H]2C[C@H](OP(=O)(O)O)[C@@H](CO)O2)c(=O)[nH]c1=O` [Thymidine 3`-Monophosphate], in test [1] (setting [6]), the “area under OmniLog respiration curve” value amounted to 8940 ± 450. Besides, the DuctApe activity index in test [2] (setting [6]) was 8.67 (active).
On to `N[C@@H](CS)C(=O)NCC(=O)O`, for which, in test [1] (setting [7]), the “area under OmniLog respiration curve” value was 6960 ± 77. Also, in test [2] (setting [7]), the DuctApe activity index was 7 (active).
For `NCC(=O)N1CCC[C@H]1C(=O)O`, in test [1] (setting [8]), the “area under OmniLog respiration curve” value was 7860 ± 920. Further, the DuctApe activity index in test [2] (setting [8]) was 8 (active).
In the case of `OC1OC[C@@H](O)[C@H](O)[C@H]1O` (stereo partly drawn) [D-Xylose], the “area under OmniLog respiration curve” value in test [1] (setting [3]) amounted to 9160 ± 580. Besides, the DuctApe activity index in test [2] (setting [3]) was 8.67 (active).
On to `Nc1ccn([C@@H]2O[C@H](CO)[C@@H](O)[C@H]2OP(=O)(O)O)c(=O)n1` [Cytidine 2`-Monophosphate], for which the “area under OmniLog respiration curve” value in test [1] (setting [6]) came out at 9170 ± 640. Moreover, the DuctApe activity index in test [2] (setting [6]) is 8.67 (active).
Regarding `Nc1ncnc2c1ncn2[C@H]1C[C@H](O)[C@@H](CO)O1` [2`-Deoxyadenosine], in test [1] (setting [3]), the “area under OmniLog respiration curve” value was found to be 8940 ± 560. Further, in test [2] (setting [3]), the DuctApe activity index was 8.67 (active).
On to `C[C@H](N)C(=O)N[C@H](C(=O)O)[C@@H](C)O`, for which the “area under OmniLog respiration curve” value in test [1] (setting [5]) was found to be 7530 ± 1100. Moreover, in test [2] (setting [5]), the DuctApe activity index is 8 (active).
Take `OC[C@H]1O[C@@](CO)(O[C@H]2O[C@H](CO)[C@@H](O)[C@H](O)[C@H]2O)[C@@H](O)[C@@H]1O` [Sucrose]: the “area under OmniLog respiration curve” value in test [1] (setting [3]) is 634 ± 420. Further, the DuctApe activity index in test [2] (setting [3]) was 1.67 (inactive).
For the molecule `NC(=O)NC(N)=O` [Biuret], the “area under OmniLog respiration curve” value in test [1] (setting [5]) was found to be 3650 ± 1400. For the same molecule, in test [2] (setting [5]), the DuctApe activity index was 5 (active).
With `C[C@@H](OP(=O)(O)O)[C@H](N)C(=O)O` [O-Phospho-L-Threonine], the “area under OmniLog respiration curve” value in test [1] (setting [6]) turned out to be 9330 ± 620. Moreover, the DuctApe activity index in test [2] (setting [6]) is 8.67 (active).
Turning to `OC[C@@H](O)[C@@H](O[C@H]1O[C@H](CO)[C@@H](O)[C@H](O)[C@H]1O)[C@H](O)[C@@H](O)CO` [Maltitol], in test [1] (setting [3]), the “area under OmniLog respiration curve” value is 4.72. Besides, the DuctApe activity index in test [2] (setting [3]) is 0 (inactive).
On to `CO[C@@H]1O[C@H](C(=O)O)[C@@H](O)[C@H](O)[C@H]1O` [b-Methyl-D-Glucuronic acid], for which the “area under OmniLog respiration curve” value in test [1] (setting [4]) was 6620 ± 580. Besides, in test [2] (setting [4]), the DuctApe activity index was 7.33 (active).
In the case of `C[C@@H](O)CC(=O)O` [b-Hydroxybutyric acid], the “area under OmniLog respiration curve” value in test [1] (setting [4]) amounted to 186 ± 53. Further, the DuctApe activity index in test [2] (setting [4]) was 1 (inactive).
The matching figures for `CCC(=O)O` [Propionic acid]: 7450 ± 300 and 8 (active).
For the molecule `NC(CCSCC(N)C(=O)O)C(=O)O` (stereo not given) [Cystathionine], in test [1] (setting [7]), the “area under OmniLog respiration curve” value worked out at 4100 ± 130. Further, the DuctApe activity index in test [2] (setting [7]) was 6 (active).
As to `CCCCN` [N-Butylamine], in test [1] (setting [5]), the “area under OmniLog respiration curve” value worked out at 5.65 ± 1.6. Further, the DuctApe activity index in test [2] (setting [5]) was 0 (inactive).
Regarding `Nc1nc2c(ncn2[C@@H]2O[C@H](CO)[C@@H](O)[C@H]2O)c(=O)[nH]1` [Guanosine], in test [1] (setting [5]), the “area under OmniLog respiration curve” value was 442 ± 580. The DuctApe activity index in test [2] (setting [5]) is 0.333 (inactive).
Regarding `CSCC[C@@H](N)C(=O)O` [D-Methionine], in test [1] (setting [7]), the “area under OmniLog respiration curve” value came to 4590 ± 230. In addition, the DuctApe activity index in test [2] (setting [7]) was 6.33 (active).
Turning to `CC(C)[C@@H](N)C(=O)O` [D-Valine], the “area under OmniLog respiration curve” value in test [1] (setting [5]) stood at 469 ± 470. Besides, in test [2] (setting [5]), the DuctApe activity index was 0.667 (inactive).
On to `CO[C@@H]1OC[C@@H](O)[C@H](O)[C@H]1O` [b-Methyl-D-Xyloside], for which, in test [1] (setting [3]), the “area under OmniLog respiration curve” value turned out to be 4.72. Also, the DuctApe activity index in test [2] (setting [3]) is 0 (inactive).
With `Nc1nc2c(ncn2[C@@H]2O[C@H](CO)[C@@H](O)[C@H]2OP(=O)(O)O)c(=O)[nH]1` [Guanosine 2`-Monophosphate], the “area under OmniLog respiration curve” value in test [1] (setting [6]) turned out to be 9820 ± 820. In test [2] (setting [6]), the DuctApe activity index is 9 (active).
As for `O=C(O)Cc1ccc(O)cc1` [p-Hydroxyphenyl Acetic acid], the “area under OmniLog respiration curve” value in test [1] (setting [4]) was found to be 40.5 ± 54. In test [2] (setting [4]), the DuctApe activity index is 0 (inactive).
`CCCCCN` [N-Amylamine]: the “area under OmniLog respiration curve” value in test [1] (setting [5]) stood at 12.9 ± 14. Moreover, in test [2] (setting [5]), the DuctApe activity index was 0 (inactive).
`O=C1CC[C@@H](C(=O)O)O1` [a-Hydroxyglutaric acid-g-Lactone]: the “area under OmniLog respiration curve” value in test [1] (setting [4]) is 4.72. The DuctApe activity index in test [2] (setting [4]) is 0 (inactive).
